Data from PubChem BioAssay (NCI).
About 79,000 compounds went through this panel and 15% of them were active in at least one assay; those are over-represented in the sample as a whole. Rule as the data show it: active = growth inhibition above about 70%; inactive = the rest. Where a SMILES comes first, the peptide text is derived from it. [ ]: non-standard residue; d: D form. The star is where a group is joined. NMeAc5c = CNC1(C(=O)O)CCCC1; Boc = CC(C)(C)OC(=O)*; OBn = c1ccc(CO*)cc1

Legend:
[1] = NCI Yeast Anticancer Drug Screen. Data for the rad50 strain (AID 155);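 also: 0% = growth of vehicle-only cultures of the same strain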; conditions: S. cerevisiae rad50 strain growth inhibition; at 50.0 µM; stronger effect = higher value
In short: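 A DNA repair-deficient yeast mutant serves as the test organism; compound-induced growth inhibition is calculated against vehicle-treated cells.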

[2] = NCI Yeast Anticancer Drug Screen. Data for the mec2-1 strain (AID 157); conditions: S. cerevisiae mec2-1 strain, at 50.0 µM, stronger effect = higher value
In short: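 Test agents were screened against the mec2-1 yeast strain, with defined DNA repair or cell cycle alteration. Growth was scored as inhibition against vehicle-only controls.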

[3] = NCI Yeast Anticancer Drug Screen. Data for the sgs1 mgt1 strain (AID 161);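 also: 0% = growth of cultures given vehicle only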; conditions: S. cerevisiae sgs1 mgt1 strain, at 50.0 µM, stronger effect = higher value
In short: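 Read-out: growth inhibition vs vehicle controls. Cells: mutant yeast strain deficient in DNA damage repair.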

[4] = NCI Yeast Anticancer Drug Screen. Data for the cln2 rad14 strain (AID 165);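 also: 0% = growth equal to vehicle treated cultures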; conditions: S. cerevisiae cln2 rad14 strain, at 50.0 µM, stronger effect = higher value
In short: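 Growth of compound-exposed yeast (cln2 rad14 genotype) measured and expressed as inhibition relative to vehicle.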

[5] = NCI Yeast Anticancer Drug Screen. Data for the bub3 strain (AID 167); conditions: S. cerevisiae bub3 mutant strain, at 50.0 µM, stronger effect = higher value
In short: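 Inhibition values come from growth of compound-treated mutant yeast normalised to vehicle-treated controls.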

[6] = NCI Yeast Anticancer Drug Screen. Data for the mlh1 rad18 strain (AID 175); conditions: S. cerevisiae mlh1 rad18 strain growth inhibition; at 50.0 µM; stronger effect = higher value
In short: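 In this whole-cell yeast screen, a strain with altered DNA damage repair is challenged with compound, and its growth is measured against matched vehicle-treated controls.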

Measured: growth inhibition

CN(C)c1cc2c(cc1N(C)C)-c1ccccc1C2
inactive: [1] 9.85% | [2] 6.5% | [3] 13.9% | [4] -0.2% | [5] 10.1% | [6] 28.9%

N#CC(C#N)=CN1CCCCC1
inactive: [1] -16.2% | [2] -4.65% | [3] -12.1% | [4] 17.6% | [5] -6.35% | [6] -17.8%

CC(C)(O)C(C)(O)C#CC(C)(O)C(C)(C)O (configuration not stated)
inactive: [1] -2.65% | [2] 1.2% | [3] 1.3% | [4] -15.2% | [5] 2.5% | [6] 6.75%

Cc1cc(C)c(S(=O)(=O)Nc2ccccc2F)c(C)c1
inactive: [1] 40.1% | [2] 30.7% | [3] 62.9% | [4] 7.3% | [5] 29.4% | [6] 56.9%

Nc1ccnc(=O)[nH]1
inactive: [1] -3.5% | [2] -11.7% | [3] -18.8% | [4] -20.8% | [5] 3.3% | [6] -36.8%

CC(=O)N(C(C)=O)n1c(-c2ccccc2)n[nH]c1=O
inactive: [1] -7.55% | [2] -17.9% | [3] -14.3% | [4] 13.1% | [5] -10.1% | [6] 2.45%

COS(=O)(=O)C=C(c1ccccc1)c1ccccc1
inactive: [1] 12.8% | [2] -27.1% | [3] 15.7% | [4] -24.5% | [5] 6.4% | [6] -1.95%

COC(=O)c1ccc(NC(=O)c2cc(OC)c(OC)c(OC)c2)cc1
inactive: [1] -24.3% | [2] -24.1% | [3] -19.4% | [4] -5.05% | [5] -9% | [6] -24%

Cc1csc(C)[n+]1CC(=O)c1ccccc1
inactive: [1] -10% | [2] -5.45% | [3] -8.4% | [4] -20.2% | [5] -6.1% | [6] -29.1%

c1ccc(CNC2Cc3ccccc3C2)cc1
inactive: [1] 19.6% | [2] -10.7% | [3] 0.55% | [4] -36.1% | [5] -11.7% | [6] -2.4%

CCCC(=O)OCC1OC(n2cc(F)c(=O)[nH]c2=O)CC1O (configuration not stated)
inactive: [1] 14.2% | [2] -4.2% | [3] 5.65% | [4] 9.7% | [5] 6.65% | [6] -27.4%

COc1cc2nncc(SCc3ccc(Cl)cc3)c2cc1OC
inactive: [1] -1% | [2] 4.2% | [3] -0.55% | [4] -11% | [5] 15.5% | [6] 4.05%

CCNc1nc2c(ncn2C2CC(O)C(COP(=O)(O)O)O2)c(=O)[nH]1 (configuration not stated)
inactive: [1] 18.9% | [2] 15.2% | [3] 27.3% | [4] 11.8% | [5] 13.2% | [6] -16.1%

CN(C(=O)C(Cc1ccccc1)NC(=O)OC(C)(C)C)C1(C(=O)NC(Cc2ccccc2)C(=O)OCc2ccccc2)CCCC1 (stereo not drawn) (Boc-Phe-[NMeAc5c]-Phe-OBn; configuration not given here)
inactive: [1] -3.35% | [2] 15.6% | [3] -4.5% | [4] 11.8% | [5] 8.6% | [6] 13.6%

CSCCC(NC(=O)NS(=O)(=O)c1ccc(C)cc1)C(=O)O (configuration not stated)
inactive: [1] -4.3% | [2] -16.1% | [3] -2.3% | [4] 20.2% | [5] 6.45% | [6] 9.55%

COC(=O)C1CN=CN1CCc1ccccc1 (configuration not stated)
inactive: [1] -2.05% | [2] -10.6% | [3] 5.25% | [4] 12.4% | [5] 2.5% | [6] 45.8%

C[Si](C)(CCCOC(N)=O)COC(N)=O
inactive: [1] -15.2% | [2] -6.55% | [3] -18.4% | [4] -4.1% | [5] 4.8% | [6] -18.9%

O=C1C(c2ccccc2)=C(c2ccccc2)C(c2ccc(Cc3ccc(C4=C(c5ccccc5)C(=O)C(c5ccccc5)=C4c4ccccc4)cc3)cc2)=C1c1ccccc1
inactive: [1] 20.1% | [2] 32.4% | [3] 16.8% | [4] 14.6% | [5] 15.1% | [6] 26.6%

CC(C)C(NCc1c(O)ccc2c(-c3ccccc3)cc(=O)oc12)C(=O)O (configuration not stated)
inactive: [1] -33.5% | [2] -21.6% | [3] -19% | [4] -12.2% | [5] -35.5% | [6] -10.2%

CC(=O)OCC1OC(n2cnc3c(Cl)nc(Cl)nc32)CC1OC(C)=O (configuration not stated)
inactive: [1] 37.3% | [2] 20.9% | [3] 24.4% | [4] 30.4% | [5] 5.2% | [6] 34.9%

CN(C)c1ccccc1CCO
inactive: [1] -4.2% | [2] -33.5% | [3] -6.7% | [4] -0.4% | [5] -3.65% | [6] 3.35%

Cn1c2ccccc2c(=O)c2cc(NC(=O)/C=C/C(=O)Nc3ccc4c(c3)c(=O)c3ccccc3n4C)ccc21
inactive: [1] -3.25% | [2] 0.75% | [3] -2.7% | [4] -14.6% | [5] -3.8% | [6] 5.9%

Nc1nc(N)nc(CCCCc2nc(N)nc(N)n2)n1
inactive: [1] -28.1% | [2] -16% | [3] -14.3% | [4] -15.7% | [5] -59.5% | [6] -21.5%

CC(=O)Oc1ccc(CC(C)C(C)Cc2ccc(OC(C)=O)c(OC(C)=O)c2)cc1OC(C)=O (configuration not stated)
inactive: [1] 51% | [2] 23% | [3] 50% | [4] 7.4% | [5] 0.5% | [6] 26.5%

CC(N)C(O)C(C)C(=O)O (configuration not stated)
inactive: [1] 20.8% | [2] 9.5% | [3] 41.8% | [4] 44.5% | [5] 35% | [6] 7.35%

CCCCCC1(C)OCC(c2ccccc2)O1 (configuration not stated)
inactive: [1] -12.8% | [2] -9.45% | [3] -21% | [4] -47% | [5] -13.3% | [6] 21.1%

CCOC(=O)Nc1ccccc1F
inactive: [1] 4.4% | [2] -16.1% | [3] -3.95% | [4] -6.15% | [5] 4.75% | [6] 9%

Cc1ccc2c(c1)Cc1cc(C)ccc1-2
inactive: [1] 25.1% | [2] 12.4% | [3] 14.4% | [4] 7.65% | [5] 31.2% | [6] 19.4%

CC(N(C)Cc1ccccc1)C(C)(O)c1ccccc1 (configuration not stated)
inactive: [1] -10.4% | [2] 6.55% | [3] 7.75% | [4] -24.9% | [5] 51% | [6] 30.8%

CC(=O)[CH-]C(=O)c1ccccc1.CC(=O)[CH-]C(=O)c1ccccc1.CCCCCCCCCCCCCCCCCC(=O)[O-].CCCCCCCCCCCCCCCCCC(=O)[O-].[Ti+4]
inactive: [1] 11.2% | [2] -11.2% | [3] -6.55% | [4] -9.7% | [5] 2% | [6] -0.45%

COc1ccc(-n2c(C)c(COC(C)=O)c(COC(C)=O)c2C)cc1
inactive: [1] -5.4% | [2] -18.2% | [3] -0.55% | [4] -2.8% | [5] -7.55% | [6] -55.2%

COC(=O)C(=O)c1c(C(=O)OC)nc2nnc(N)n2c1C1CC1
inactive: [1] -5.6% | [2] 11.8% | [3] 7.75% | [4] -17.9% | [5] -5.35% | [6] 4.25%

CSc1nc(NC2OCC(O)C(O)C2O)cc(=O)[nH]1 (configuration not stated)
inactive: [1] 7.75% | [2] -0.95% | [3] 10.8% | [4] -2.25% | [5] -13.8% | [6] 1.3%

O=C(Oc1c([N+](=O)[O-])cc(-c2ccccc2)cc1[N+](=O)[O-])c1ccccc1
inactive: [1] 22.7% | [2] 18.1% | [3] 9.05% | [4] 13.1% | [5] 20.1% | [6] 35.6%

CC12C(=O)OC(=O)C1C1C=CC2C1 (configuration not stated)
inactive: [1] 20.2% | [2] 6.15% | [3] -18.2% | [4] -64.5% | [5] -0.35% | [6] 5.05%

CCNC(=O)c1ccc(Cl)cc1
inactive: [1] 19.9% | [2] -2.25% | [3] 8.55% | [4] 0.65% | [5] -6.15% | [6] 0.45%

O=C(CC(=O)N1CCOCC1)N1CCOCC1
inactive: [1] 4.5% | [2] -14.8% | [3] 26.9% | [4] 7.9% | [5] 19.4% | [6] 7.45%

CC(C)NC(=O)CCC(=O)O
inactive: [1] -14.9% | [2] 21.6% | [3] -17.9% | [4] -5.65% | [5] 12.1% | [6] 0.5%

COc1ccc(-c2nc3ccccc3[nH]2)cc1
inactive: [1] 16.4% | [2] -2.7% | [3] 1.7% | [4] -4% | [5] -21.5% | [6] -3.1%

CC(C)(CCl)c1ccccc1
inactive: [1] -10.6% | [2] -3.1% | [3] -6.3% | [4] 0.75% | [5] 4% | [6] -0.55%

Nc1ccc(CC(=O)O)cc1S(=O)(=O)O
inactive: [1] 25.8% | [2] -18.4% | [3] 4% | [4] 9.1% | [5] 4.25% | [6] 26.6%

COc1ccc(C(=O)CC2=NC3NN(c4ccccc4)C(=O)C3=C2CC(=O)c2ccc(OC)cc2)cc1 (configuration not stated)
inactive: [1] 48.1% | [2] 32.1% | [3] 55.5% | [4] 23.8% | [5] -2.25% | [6] 31.8%
